Each structure is given as a SMILES string. Some structures have more than one record in an assay (separate samples or runs), and their calls can disagree. Active and inactive are the calls of the source. How the source made its calls: active means hit-call score of the fitted dose curve at least 0.9, where 1 is the maximum; inactive means score below 0.9.

What is called AC50 is the concentration at which the activity in the assay is half-maximal.

A short description of this assay: ATG_Oct_MLP_CIS: Attagene CIS-FACTORIAL HepG2 Assay for human Octamer-Binding Transcription Factor (Oct) (AID 2282993). To be noted: HepG2 Attagene cis-factorial Oct reporter, mRNA; actives raise or lower the signal. How it is done: ATG_CIS is a cell-based, multiplexed-readout assay that uses HepG2, a human liver cell line, with measurements taken at 24 hours after chemical dosing in a 24-well plate.ATG_Oct_MLP_CIS is one of 52 assay component(s) measured or calculated from the ATG_CIS assay. It is designed to make measurements of mRNA induction, a form of inducible reporter, as detected with fluorescence intensity signals by Reverse transcription polymerase chain reaction (RT-PCR) and Capillary electrophoresis technology.Data from the assay component ATG_Oct_MLP_CIS was analyzed into 1 assay endpoint. This assay endpoint, ATG_Oct_MLP_CIS, was analyzed with bidirectional fitting relative to DMSO as the negative control and baseline of activity. Using a type of inducible reporter, measures of mRNA for gain or loss-of-signal activity can be used to understand the reporter gene at the transcription factor-level as they relate to the gene POU2F1. Furthermore, this assay endpoint can be referred to as a primary readout, because this assay has produced multiple assay endpoints where this one serves a reporter gene function. To generalize the intended target to other relatable targets, this assay endpoint is annotated to the dna binding intended target family, where the subfamily is POU domain protein.
Human liver HepG2 cells are transiently transfected with multiple reporter transcription units (MRTUs) in 6-well plates using FuGene 6 reagent (Roche; 3 ml FuGene/1 mg DNA). The MRTU constructs are regulated by a cis-regulating element (promoter). […] A major difference between the CIS and TRANS system is that in CIS activities of endogenous TFs are measured, whereas the TRANS assay evaluates changes in activities of exogenous, chimeric NR-Gal4 proteins. […] At the end of 24 hour incubation, total RNA was isolated using TriZol reagent (Invitrogen). The isolated RNA is then reverse-transcribed using oligo(dT) primer and Mo-MLV reverse transcriptase (Invitrogen) with DNAse I (Ambion) treatment for 30 min. The one-tenth of the produced cDNA was amplified by PCR using Taq DNA polymerase (Invitrogen) and two reporter sequence-specific primers. The PCR products were fluorescently labeled by primer extension with 6-arboxyfluorescein (6-FAM) 5'-labeled reporter sequence-specific primer (2 min at 95 C, 20 s at 68 C and 10 min at 72 C) and these products were digested with 5U of HpaI (New England Biolabs) for 2h at 37 C. The fragments were purified using Qiaquick PCR columns (Qiagen), analyzed on an ABI 3130xL genetic analyzer (Applied Biosystems) with peak positions identified by using a set of X-rhodamine (ROX)-labeled MapMarker1000 molecular weight standards (BioVentures). The raw capillary electrophoresis data was processed using Attagraph software (Attagene).
For the compound `[Na+]`, the compound was called inactive.

Take `CC(=O)CCC=C(C)CCC=C(C)C`: the call was inactive.

`CC(=O)CCC(=O)O`: the call was inactive.

As to `CCOC(=O)CC(C)C`, the result was inactive.

Regarding `C=C(C)C(N)=O`, the compound was called inactive.

On to `CCCCCCC(C)O` (stereo not given), for which the compound was called inactive.

As to `CCCCOCCOCCOCCO`, the result was inactive.

Take `CC(C)N(c1ccccc1)C(C)C`: the compound was classed as inactive.

For the compound `CC(=O)C1=C(C)[C@@H]2C[C@@]3(C1)[C@H](C)CC[C@H]3C2(C)C`, the compound was classed as inactive.

As to `CC(C)OB(OC(C)C)OC(C)C`, the call was inactive.

Consider `CC(=O)c1ccc2ccccc2c1`, for which the call was inactive.

For the compound `CCCCCCCCCCOC(=O)c1ccccc1C(=O)OCCCCCCCC`, the call was inactive.

As for `CC1=CCC(=C(C)C)CC1`, the compound was called inactive.

With `CC12CCC(C1)C(C)(C)C2O` (stereo not given), the result was inactive.

Take `C=C(C)C(=O)OCCC(C)OC(=O)C(=C)C` (stereo not given): the compound was classed as inactive.

As for `C/C=C(\C)C(=O)OC/C=C(\C)CCC=C(C)C`, the outcome was inactive.

For `Cc1cc(O)c2c(c1)C(=O)c1cc(O)cc(O)c1C2=O`, the AC50 was 8.59 µM (active).

Consider `O=C(OCc1ccccc1)c1ccccc1O`, for which the result was inactive.

For the compound `Nc1ccc(N)c([N+](=O)[O-])c1`, the call was inactive.

As to `Cc1ccncc1`, the call was inactive.

Regarding `CC1=CC[C@@H](C(C)(C)O)CC1`, the call was inactive.

Consider `CC(=N[Si](C)(C)C)O[Si](C)(C)C`, for which the result was inactive.

Turning to `CC(O)CN` (stereo not given), the call was inactive.

Consider `CC1=CCC(C(C)(C)O)CC1` (stereo not given), for which the call was inactive.

Turning to `CCC(=O)OC/C=C(\C)CCC=C(C)C`, the result was inactive.

For `COc1ccccc1NC(=O)CC(C)=O`, the call was inactive.

Take `CC(C)COC(=O)c1ccccc1`: the outcome was inactive.

Take `CCOC(=O)C=Cc1ccccc1`: the compound was classed as inactive.

In the case of `C#C[C@]1(O)CC[C@H]2[C@@H]3CCc4cc(O)ccc4[C@H]3CC[C@@]21C`, the call was inactive and the AC50 is 27.1 µM (active) [middle of 4 runs].

Turning to `N=C1N=C(N)c2ccccc21`, the compound was classed as inactive.

Turning to `CCCCCCCCOC(=O)c1ccc(O)cc1`, the result was inactive.

On to `CCCCOCCOC(=O)c1ccccc1C(=O)OCCOCCCC`, for which the compound was called inactive.

`CCCCCCC(O)CCOC(C)=O` (stereo not given): the result was inactive.

Take `S=c1[nH][nH]c(=S)s1`: the result was inactive.

Take `CCCCCC1CCC(=O)O1` (stereo not given): the result was inactive.

`C=C1CC/C=C(\C)CC[C@@H]2[C@@H]1CC2(C)C`: the compound was called inactive.

Turning to `CCCCCCCCOC(C)=O`, the call was inactive.

With `CCCCCC1C(=O)CCC1CC(=O)OC` (stereo not given), the compound was classed as inactive.

Consider `O=S1(=O)CC(Cl)(Cl)C(Cl)(Cl)C1`, for which the outcome was inactive.

These data come from PubChem BioAssay (EPA / NIEHS).
